For 13 compounds, growth results are on record in PubChem BioAssay (NCI).

Compounds without any hit were thinned out: in the full panel of roughly 83,000, 20% have a hit.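 A percent growth of 40 corresponds to 60% growth inhibition; 0 means no net growth; -100 means all cells died. Active threshold: below 10.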 A number with no mark means an inactive call. Activity calls are given as the source filed them.

Some test systems named below: NCI-H23 lung; NCI-H226 lung; NCI-H322M lung; HOP-62 NSCLC; NCI-H460 lung; HOP-92 NSCLC; NCI-H522 lung; A549/ATCC NSCLC; 786-0 renal; COLO 205 colon.
Assay in all cases: NCI-60 one-dose screen, 48 h (100 = growth as untreated, 0 = no growth, -100 = all killed)
Conditions in all cases: 10 µM unless noted

Consider `CN(C)C1CCC(NC2=CC(=O)C=CC2=O)CC1` (stereo not given), for which the growth in the assay with NCI-H23 lung was 110%; with NCI-H226 lung, 116%; with NCI-H322M lung, 102%; with HOP-62 NSCLC it was 116%; in the assay on NCI-H460 lung it was 109%; with HOP-92 NSCLC it was 118%. Besides, the growth was 90.2% with NCI-H522 lung, 106% in the assay with A549/ATCC NSCLC, 121% in the assay on 786-0 renal and 128% with COLO 205 colon.
As for `CCN1C(=O)/C(=c2\sc3n(c2=O)C2C(NN=3)N(CC)C(=S)N2CC)c2ccccc21` (stereo not given), the growth in the assay with NCI-H23 lung is 101%; in the assay on NCI-H226 lung, 92.3%; in the assay on NCI-H322M lung, 103%; in the assay on HOP-62 NSCLC, 79.2%; in the assay with NCI-H460 lung, 107%; in the assay with HOP-92 NSCLC, 99.2%. Moreover, the growth with NCI-H522 lung was 91.9%; in the assay on A549/ATCC NSCLC, 106%; in the assay on 786-0 renal it was 99.5%; with COLO 205 colon it was 103%.
As for `COc1ccc(/C=C/c2nc(N3CCOCC3)c3cc(F)c(F)cc3n2)cc1OC`, the growth in the assay on NCI-H23 lung was 34.8%; in the assay with NCI-H226 lung it was 33.2%; with NCI-H322M lung, 70.2%; in the assay with HOP-62 NSCLC it was 86.8%; with NCI-H460 lung, 36.4%; with HOP-92 NSCLC it was 33.7%. The growth with NCI-H522 lung was 26%; in the assay on A549/ATCC NSCLC it was 30.9%; in the assay with 786-0 renal, 45.4%; in the assay on COLO 205 colon it was 15.6%.
For the compound `CC(C(=O)n1cc(-c2ccccc2)c(-c2ccccc2)c1)c1ccccc1` (stereo not given), the growth was 101% with NCI-H23 lung; 104% with NCI-H226 lung; 110% in the assay with NCI-H322M lung; 95.4% with HOP-62 NSCLC; 104% with NCI-H460 lung; 90.5% in the assay with HOP-92 NSCLC. Moreover, the growth is 102% in the assay on NCI-H522 lung, 88.7% in the assay on A549/ATCC NSCLC, 98% with 786-0 renal and 122% in the assay on COLO 205 colon.
As for `COc1cc(C(=O)OCCCCCCCCCCC[P+](c2ccccc2)(c2ccccc2)c2ccccc2)ccc1O`, the growth in the assay on NCI-H23 lung is -18.2% (active); with NCI-H226 lung, 27.9%; in the assay on NCI-H322M lung it was 1.65% (active); in the assay with HOP-62 NSCLC, -83.8% (active); in the assay with NCI-H460 lung it was -10.6% (active); in the assay on HOP-92 NSCLC it was -49.5% (active). Besides, the growth in the assay on NCI-H522 lung was -50.3% (active); in the assay on A549/ATCC NSCLC, -8.01% (active); in the assay with 786-0 renal it was 5.62% (active); in the assay on COLO 205 colon, -84.1% (active).
Turning to `CCCCCCCN(CCCCCCC)C(=N)c1ccc(OC)c2ccccc12`, the growth in the assay with NCI-H23 lung is -70.2% (active); in the assay with NCI-H226 lung, -73.1% (active); in the assay on NCI-H322M lung it was -89% (active); in the assay on HOP-62 NSCLC it was -85.9% (active); with NCI-H460 lung, -92% (active); with HOP-92 NSCLC, -86.6% (active). In addition, the growth in the assay on NCI-H522 lung is -75.2% (active); in the assay with A549/ATCC NSCLC it was -83.7% (active); in the assay on 786-0 renal it was -90.7% (active); in the assay on COLO 205 colon it was -73% (active).
As to `COc1ccc([N+](=O)[O-])c(/C=C/C(=O)c2ccccn2)c1`, the growth was 91.3% in the assay on NCI-H23 lung; 84.2% in the assay with NCI-H226 lung; 83.4% with NCI-H322M lung; 78.5% in the assay with HOP-62 NSCLC; 89.4% with NCI-H460 lung; 66.9% in the assay with HOP-92 NSCLC. The growth was 90.1% in the assay on NCI-H522 lung, 87.8% in the assay on A549/ATCC NSCLC, 93.4% in the assay with 786-0 renal and 89.1% in the assay on COLO 205 colon.
In the case of `COc1cc(OC)cc(-c2n[nH]nc2-c2ccc3c(c2)OCO3)c1`, the growth with NCI-H23 lung is 30.1%; in the assay on NCI-H226 lung, 92.1%; in the assay on NCI-H322M lung, 55.5%; in the assay with HOP-62 NSCLC, 30.3%; in the assay on NCI-H460 lung, 12%; in the assay with HOP-92 NSCLC it was 57%. Also, the growth in the assay with NCI-H522 lung is -41.5% (active); in the assay on A549/ATCC NSCLC it was 28.9%; in the assay on 786-0 renal it was 40%; in the assay on COLO 205 colon, -61.2% (active).
As for `O=C(Nc1ccc(I)cc1)c1cccc([N+](=O)[O-])c1O`, the growth in the assay with NCI-H23 lung was -6.76% (active); in the assay with NCI-H226 lung, 20.5%; in the assay with NCI-H322M lung it was 20.9%; with HOP-62 NSCLC, 23.5%; in the assay with NCI-H460 lung it was 17.5%; in the assay with HOP-92 NSCLC, -4.99% (active). Moreover, the growth is 1.75% (active) in the assay on NCI-H522 lung, 14.5% in the assay on A549/ATCC NSCLC, 16.6% in the assay with 786-0 renal and 7.78% (active) in the assay on COLO 205 colon.
For `O=C(Nc1ccc(I)cc1)c1cc([N+](=O)[O-])ccc1O`, the growth in the assay with NCI-H23 lung is 8.5% (active); in the assay on NCI-H226 lung, 45.9%; in the assay with NCI-H322M lung it was 29.7%; with HOP-62 NSCLC it was 23.8%; with NCI-H460 lung, 33.7%; in the assay with HOP-92 NSCLC, -6.55% (active). Moreover, the growth is -1.54% (active) in the assay on NCI-H522 lung, 44.1% with A549/ATCC NSCLC, 39.6% in the assay on 786-0 renal and 37.1% in the assay with COLO 205 colon.
`COc1ccc(/C=C(\C#N)c2ccc([N+](=O)[O-])cc2)c2ccccc12`: the growth was 65.3% with NCI-H23 lung; 16.1% in the assay with NCI-H226 lung; 51.6% in the assay with NCI-H322M lung; 27.1% with HOP-62 NSCLC; 64.6% with NCI-H460 lung; 50.1% with HOP-92 NSCLC. Besides, the growth is 34% with NCI-H522 lung, 48.7% in the assay on A549/ATCC NSCLC, 34.5% in the assay on 786-0 renal and 81.4% in the assay on COLO 205 colon.
In the case of `Cc1ccnc2nc(C(=O)OCC(=O)Nc3ccc(-c4ccccc4)cc3)nn12`, the growth was 99.5% in the assay on NCI-H23 lung; 110% with NCI-H226 lung; 112% in the assay with NCI-H322M lung; 94.5% in the assay on HOP-62 NSCLC; 119% in the assay with NCI-H460 lung; 69.7% in the assay on HOP-92 NSCLC. Moreover, the growth was 107% with NCI-H522 lung, 99.3% in the assay on A549/ATCC NSCLC, 99.8% in the assay on 786-0 renal and 104% in the assay on COLO 205 colon.
`CCN(C(=O)c1cc2ncccc2[nH]1)[C@H]1CCC[C@@H](NCc2cccc(F)c2)C1`: the growth in the assay on NCI-H23 lung is 97.4%; in the assay with NCI-H226 lung, 101%; in the assay on NCI-H322M lung, 80.6%; with HOP-62 NSCLC it was 105%; in the assay with NCI-H460 lung it was 105%; with HOP-92 NSCLC, 92.1%. Besides, the growth in the assay with NCI-H522 lung is 89.8%; in the assay on A549/ATCC NSCLC, 102%; in the assay on 786-0 renal it was 110%; with COLO 205 colon it was 18.7%.
